In experiment [1] the target is T1, Ephrin type-B receptor 2 (Homo sapiens) (UniProt P29323).
T1 sequence (whole entry): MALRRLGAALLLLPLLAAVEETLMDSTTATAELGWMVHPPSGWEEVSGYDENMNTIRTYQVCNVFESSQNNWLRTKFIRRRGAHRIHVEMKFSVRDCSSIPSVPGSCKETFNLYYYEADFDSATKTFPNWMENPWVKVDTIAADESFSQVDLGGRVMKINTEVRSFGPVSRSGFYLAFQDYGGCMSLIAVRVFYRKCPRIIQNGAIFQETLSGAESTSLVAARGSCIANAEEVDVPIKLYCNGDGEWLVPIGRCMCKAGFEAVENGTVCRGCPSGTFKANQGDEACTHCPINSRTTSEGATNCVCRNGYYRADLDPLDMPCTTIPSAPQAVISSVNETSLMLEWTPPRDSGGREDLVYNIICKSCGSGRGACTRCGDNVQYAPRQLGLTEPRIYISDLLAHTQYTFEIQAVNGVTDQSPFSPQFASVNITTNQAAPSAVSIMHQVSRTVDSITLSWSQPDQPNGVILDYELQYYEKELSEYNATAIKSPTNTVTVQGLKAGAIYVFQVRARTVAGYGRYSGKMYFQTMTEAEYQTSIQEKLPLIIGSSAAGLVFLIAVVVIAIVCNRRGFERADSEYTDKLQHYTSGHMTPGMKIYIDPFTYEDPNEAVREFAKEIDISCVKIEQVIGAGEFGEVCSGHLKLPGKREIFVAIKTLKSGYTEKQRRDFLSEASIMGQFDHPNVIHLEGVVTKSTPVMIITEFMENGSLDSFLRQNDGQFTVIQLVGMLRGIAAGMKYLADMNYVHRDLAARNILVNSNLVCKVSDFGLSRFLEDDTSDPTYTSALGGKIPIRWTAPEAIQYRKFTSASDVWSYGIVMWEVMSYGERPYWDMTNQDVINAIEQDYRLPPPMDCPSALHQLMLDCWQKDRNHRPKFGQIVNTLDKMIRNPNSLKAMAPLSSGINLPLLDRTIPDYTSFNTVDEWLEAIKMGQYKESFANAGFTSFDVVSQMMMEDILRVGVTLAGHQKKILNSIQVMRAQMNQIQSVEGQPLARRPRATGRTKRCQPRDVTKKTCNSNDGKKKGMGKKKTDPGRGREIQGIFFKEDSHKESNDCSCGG
Particulars: at 1 µM; call rule not given here.

For experiment [2], the target named is T1, Ephrin type-B receptor 2 (Homo sapiens). The settings on record: at 10 µM.
Experiment [3] concerns the target T2, Ephrin type-B receptor 3 (Homo sapiens) (UniProt P54753).
T2 sequence (whole entry): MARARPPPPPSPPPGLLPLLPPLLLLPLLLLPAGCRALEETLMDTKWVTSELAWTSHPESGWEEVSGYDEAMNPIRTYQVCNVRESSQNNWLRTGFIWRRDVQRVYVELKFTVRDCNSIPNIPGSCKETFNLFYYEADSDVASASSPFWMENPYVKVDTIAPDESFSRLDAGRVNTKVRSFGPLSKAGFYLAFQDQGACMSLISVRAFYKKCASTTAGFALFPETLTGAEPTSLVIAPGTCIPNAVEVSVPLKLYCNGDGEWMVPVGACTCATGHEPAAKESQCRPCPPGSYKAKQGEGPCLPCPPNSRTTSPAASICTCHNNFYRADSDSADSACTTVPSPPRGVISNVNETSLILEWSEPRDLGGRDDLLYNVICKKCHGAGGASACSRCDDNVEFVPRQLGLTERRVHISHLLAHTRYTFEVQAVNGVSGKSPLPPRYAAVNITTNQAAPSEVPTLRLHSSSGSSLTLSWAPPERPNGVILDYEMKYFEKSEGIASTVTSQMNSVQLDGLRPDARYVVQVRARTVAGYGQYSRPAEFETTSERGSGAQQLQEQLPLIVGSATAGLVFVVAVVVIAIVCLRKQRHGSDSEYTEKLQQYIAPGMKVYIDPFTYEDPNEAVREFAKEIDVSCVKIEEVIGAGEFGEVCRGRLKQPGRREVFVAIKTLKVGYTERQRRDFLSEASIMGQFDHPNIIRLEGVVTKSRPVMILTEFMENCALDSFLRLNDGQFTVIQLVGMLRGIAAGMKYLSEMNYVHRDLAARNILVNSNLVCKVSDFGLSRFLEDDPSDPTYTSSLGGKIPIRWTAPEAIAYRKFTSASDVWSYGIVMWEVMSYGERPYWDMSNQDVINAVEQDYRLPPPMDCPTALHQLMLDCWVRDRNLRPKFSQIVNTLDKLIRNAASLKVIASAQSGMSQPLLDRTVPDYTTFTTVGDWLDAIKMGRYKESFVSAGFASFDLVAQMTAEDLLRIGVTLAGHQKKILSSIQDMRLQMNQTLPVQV
The settings on record: at 1 µM.

For experiment [4], the target named is T2, Ephrin type-B receptor 3 (Homo sapiens). The settings on record: at 10 µM.
Experiment [5] addresses T3, Ephrin type-B receptor 4 (Homo sapiens) (UniProt P54760).
T3 sequence (whole entry): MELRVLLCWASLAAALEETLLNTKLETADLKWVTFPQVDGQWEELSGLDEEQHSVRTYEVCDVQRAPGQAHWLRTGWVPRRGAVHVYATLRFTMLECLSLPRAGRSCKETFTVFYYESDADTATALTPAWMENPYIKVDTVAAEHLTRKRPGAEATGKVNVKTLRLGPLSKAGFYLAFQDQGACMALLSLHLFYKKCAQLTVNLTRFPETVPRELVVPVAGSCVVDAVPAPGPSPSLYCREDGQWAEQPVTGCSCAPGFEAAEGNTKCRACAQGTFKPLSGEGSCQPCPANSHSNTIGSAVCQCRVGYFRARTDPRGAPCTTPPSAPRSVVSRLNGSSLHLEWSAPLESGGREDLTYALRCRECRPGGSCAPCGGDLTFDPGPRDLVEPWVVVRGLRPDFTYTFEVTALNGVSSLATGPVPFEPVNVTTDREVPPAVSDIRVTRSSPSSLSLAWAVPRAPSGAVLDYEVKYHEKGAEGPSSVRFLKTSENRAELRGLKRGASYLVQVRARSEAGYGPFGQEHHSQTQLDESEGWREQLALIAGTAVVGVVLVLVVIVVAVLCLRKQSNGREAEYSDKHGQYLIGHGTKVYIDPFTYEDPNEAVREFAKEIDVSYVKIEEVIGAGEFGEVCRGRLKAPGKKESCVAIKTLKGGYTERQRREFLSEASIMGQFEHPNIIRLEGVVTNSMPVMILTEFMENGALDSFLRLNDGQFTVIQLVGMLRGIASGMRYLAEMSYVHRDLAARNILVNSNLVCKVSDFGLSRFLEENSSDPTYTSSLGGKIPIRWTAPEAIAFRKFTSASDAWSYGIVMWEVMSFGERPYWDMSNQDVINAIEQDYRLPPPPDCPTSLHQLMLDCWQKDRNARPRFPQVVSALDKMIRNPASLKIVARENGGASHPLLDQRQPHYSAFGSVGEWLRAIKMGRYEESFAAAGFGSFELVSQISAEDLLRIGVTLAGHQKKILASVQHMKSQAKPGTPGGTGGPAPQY
Particulars: at 1 µM.

The target in experiment [6] is T3, Ephrin type-B receptor 4 (Homo sapiens). The settings on record: at 10 µM.
Experiment [7] has as its target Receptor tyrosine-protein kinase erbB-4 (Homo sapiens) (UniProt Q15303). Particulars: at 1 µM.
Experiment [8] shares this target. Particulars: at 10 µM.
Experiment [9] deals with Focal adhesion kinase 1 (Homo sapiens) (UniProt Q05397). Particulars: at 1 µM.

This is an account of results in ChEMBL document CHEMBL2218924, “A broad activity screen in support of a chemogenomic map for kinase signalling research and drug discovery” (Biochem J, 2013).

As a reminder, the residual activity is the signal under treatment as a percentage of the control signal.

Receptor tyrosine-protein kinase erbB-4 (Homo sapiens), sequence (Q15303 whole entry): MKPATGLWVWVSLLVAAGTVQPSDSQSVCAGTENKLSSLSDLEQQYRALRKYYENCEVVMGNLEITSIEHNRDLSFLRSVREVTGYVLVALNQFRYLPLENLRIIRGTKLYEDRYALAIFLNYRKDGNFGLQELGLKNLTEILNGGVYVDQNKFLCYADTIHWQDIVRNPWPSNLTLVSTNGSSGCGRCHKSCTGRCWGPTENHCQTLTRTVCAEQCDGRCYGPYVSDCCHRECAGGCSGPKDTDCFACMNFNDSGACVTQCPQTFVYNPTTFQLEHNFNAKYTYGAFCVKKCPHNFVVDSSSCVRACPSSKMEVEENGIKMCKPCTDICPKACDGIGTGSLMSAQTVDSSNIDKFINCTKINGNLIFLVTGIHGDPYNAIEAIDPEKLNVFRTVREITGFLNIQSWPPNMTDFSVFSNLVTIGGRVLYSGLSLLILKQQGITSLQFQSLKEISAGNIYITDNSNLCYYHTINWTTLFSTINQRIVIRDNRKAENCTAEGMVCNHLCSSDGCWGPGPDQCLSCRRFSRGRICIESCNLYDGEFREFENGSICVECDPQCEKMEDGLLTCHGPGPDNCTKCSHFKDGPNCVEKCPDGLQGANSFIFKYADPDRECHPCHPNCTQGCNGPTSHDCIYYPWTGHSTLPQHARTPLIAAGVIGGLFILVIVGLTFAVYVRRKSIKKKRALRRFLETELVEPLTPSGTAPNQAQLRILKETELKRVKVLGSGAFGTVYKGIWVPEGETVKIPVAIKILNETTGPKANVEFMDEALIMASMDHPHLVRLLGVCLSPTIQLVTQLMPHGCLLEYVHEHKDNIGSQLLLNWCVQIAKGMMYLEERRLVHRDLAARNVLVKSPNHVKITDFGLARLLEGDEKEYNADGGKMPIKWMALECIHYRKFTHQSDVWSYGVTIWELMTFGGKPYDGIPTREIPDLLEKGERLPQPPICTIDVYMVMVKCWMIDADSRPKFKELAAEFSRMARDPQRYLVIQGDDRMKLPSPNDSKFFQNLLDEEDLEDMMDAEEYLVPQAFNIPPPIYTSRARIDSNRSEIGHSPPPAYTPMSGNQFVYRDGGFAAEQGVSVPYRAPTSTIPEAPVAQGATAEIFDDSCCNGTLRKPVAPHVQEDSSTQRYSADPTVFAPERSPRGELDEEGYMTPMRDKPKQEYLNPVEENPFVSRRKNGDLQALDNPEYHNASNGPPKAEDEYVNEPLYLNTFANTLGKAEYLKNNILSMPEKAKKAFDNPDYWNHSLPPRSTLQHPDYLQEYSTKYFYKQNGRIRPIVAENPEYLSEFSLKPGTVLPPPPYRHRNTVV
Focal adhesion kinase 1 (Homo sapiens), sequence (Q05397 2-1052 limits assumed): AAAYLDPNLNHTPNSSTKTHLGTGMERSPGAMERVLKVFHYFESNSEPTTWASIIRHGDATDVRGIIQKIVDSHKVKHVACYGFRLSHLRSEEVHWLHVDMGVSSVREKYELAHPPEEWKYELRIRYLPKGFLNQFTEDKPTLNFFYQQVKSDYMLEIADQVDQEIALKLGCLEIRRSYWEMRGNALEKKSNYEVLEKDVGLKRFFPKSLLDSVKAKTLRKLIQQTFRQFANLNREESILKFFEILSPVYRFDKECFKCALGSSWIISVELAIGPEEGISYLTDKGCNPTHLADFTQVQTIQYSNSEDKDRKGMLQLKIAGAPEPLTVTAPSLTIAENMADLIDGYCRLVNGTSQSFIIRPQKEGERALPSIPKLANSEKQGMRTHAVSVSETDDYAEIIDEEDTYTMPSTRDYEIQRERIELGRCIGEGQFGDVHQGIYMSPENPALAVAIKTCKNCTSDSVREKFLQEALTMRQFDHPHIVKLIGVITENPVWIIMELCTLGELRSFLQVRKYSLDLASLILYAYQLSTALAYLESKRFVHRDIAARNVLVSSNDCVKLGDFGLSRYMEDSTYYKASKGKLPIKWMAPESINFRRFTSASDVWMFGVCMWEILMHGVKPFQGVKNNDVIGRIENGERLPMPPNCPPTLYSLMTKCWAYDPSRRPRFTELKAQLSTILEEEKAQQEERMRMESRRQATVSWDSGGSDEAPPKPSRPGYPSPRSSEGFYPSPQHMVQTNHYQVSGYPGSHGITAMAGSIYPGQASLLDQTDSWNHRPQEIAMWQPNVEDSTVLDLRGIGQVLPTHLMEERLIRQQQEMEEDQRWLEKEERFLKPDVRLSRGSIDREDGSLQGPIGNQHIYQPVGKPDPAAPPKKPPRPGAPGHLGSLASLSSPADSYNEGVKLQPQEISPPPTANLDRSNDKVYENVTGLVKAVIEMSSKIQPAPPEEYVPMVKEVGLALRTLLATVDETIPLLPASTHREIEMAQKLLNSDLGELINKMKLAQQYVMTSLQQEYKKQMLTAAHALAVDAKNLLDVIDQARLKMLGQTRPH

For the molecule `O=[N+]([O-])c1ccc(-c2nc(-c3ccc(F)cc3)c(-c3ccncc3)[nH]2)cc1`, the residual activity is 111% in experiment [1]; 109% in experiment [2]; 126% (inactive) in experiment [3]; 82% in experiment [4]; 89% in experiment [5]; 76% in experiment [6]. For the same molecule, the residual activity was determined as 76% in [7], 75% in [8] and 107% in experiment [9].
